Data published in the supplement of paper PMC12669032.

What follows are molecules tested on Escherichia coli IAI1 (assay: growth AUC relative to DMSO control (median of replicates) (fraction); higher = more growth (less inhibition), active = hit call of the paper). Settings: 20 µM; 24 h;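 active = AUC reduced over 20% with Padj below 0.05 in at least 2 of 3 replicates; inactive = otherwise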.
Outline: (§1)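 Gut bacterial monocultures in mGAM were treated with 20 µM compound (1% DMSO) and grown anaerobically at 37 °C in round-bottom 96-well plates from OD600 0.05. OD600 was read hourly for 24 h, with the minimum OD set to 0. Area under the growth curve was normalised to the plate median of solvent-only wells, or to row and column medians on the industrial chemical plate. Each value is the median of three biological replicates, each grown on a separate day.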

Row | Compound | growth AUC
1 | Clc1ccc(C(c2ccccc2Cl)C(Cl)Cl)cc1 (stereo unspecified) | 0.978 (inactive)
2 | CSc1nc(NC2CC2)nc(NC(C)(C)C)n1 | 1.03 (inactive)
3 | CCc1cccc(C)c1N(C(=O)C(=O)O)[C@@H](C)C(=O)O | 0.988 (inactive)
4 | CCNc1nc(NC(C)(C)C)[nH]c(=O)n1 | 0.987 (inactive)
5 | CC(C)N(C(=O)C(=O)O)c1ccccc1 | 1.05 (inactive)
6 | Cc1nn(C)c(F)c1C(=O)Nc1ccccc1C(C)CC(C)C (stereo unspecified) | 1.01 (inactive)
7 | CC(C)c1cc(Oc2ccccc2)cc(C(C)C)c1NC(=S)NC(C)(C)C | 1.01 (inactive)
8 | CCCCOCCOC(=O)COc1ccc(Cl)cc1Cl | 0.983 (inactive)
9 | CCOC(=O)C(C)Oc1ccc(Oc2nc3ccc(Cl)cc3o2)cc1 (racemic) | 0.949 (inactive)
10 | C/C=C/C(=O)Oc1c(C(C)CCCCCC)cc([N+](=O)[O-])cc1[N+](=O)[O-] (mixture of isomers) | 0.985 (inactive)
11 | c1ccc2c(c1)Cc1ccccc1-2 | 1 (inactive)
12 | CC(C)(C)C(O)/C(=C\c1ccc(Cl)cc1)n1cncn1 (stereo unspecified) | 1.03 (inactive)
13 | Oc1ccccc1 | 0.983 (inactive)
14 | Cc1c(Br)c2ccc(F)cc2n1S(=O)(=O)c1ncn(S(=O)(=O)N(C)C)n1 | 1.11 (inactive)
15 | NC(Cn1cncn1)C(=O)O (stereo unspecified) | 0.976 (inactive)
16 | CCCCC(CC)COC(=O)COc1ccc(Cl)cc1C (stereo unspecified) | 1.01 (inactive)
17 | c1ccc(CNc2ncnc3nc[nH]c23)cc1 | 1.01 (inactive)
18 | CON=C(Cc1cccnc1)c1ccc(Cl)cc1Cl | 0.986 (inactive)
19 | COC(=O)Cc1cccc2ccccc12 | 0.968 (inactive)
20 | CC1(C)C(=O)Oc2ccc(OS(C)(=O)=O)cc21 | 1.01 (inactive)
21 | CN(C)c1ccc(N=NS(=O)(=O)[O-])cc1.[Na+] | 1.03 (inactive)
22 | CCOC(=O)Cn1c(=O)sc2cccc(Cl)c21 | 0.957 (inactive)

These molecules were tested on Eubacterium rectale in the same assay as above. Settings: 20 µM; 24 h.
Outline: as §1

Row | Compound | growth AUC
23 | O=C(O)Cc1c(Cl)ccc(Cl)c1Cl | 0.96 (inactive)
24 | COc1cc(OC)c(Cl)cc1N | 1.03 (inactive)
25 | O=S(Cc1ccc(Cl)cc1)c1ccc(Cl)cc1 (stereo unspecified) | 1.09 (inactive)
26 | Cc1cc(C)c(C2=C(O)C3(CCCC3)OC2=O)c(C)c1 | 0.996 (inactive)
27 | CN(C)C(=O)c1cccnc1S(N)(=O)=O | 1.02 (inactive)
28 | CCCN(CCOc1c(Cl)cc(Cl)cc1Cl)C(N)=O | 1 (inactive)
29 | Cc1nn(C)c(OCC(=O)c2ccccc2)c1C(=O)c1ccc(Cl)cc1Cl | 1.04 (inactive)
30 | CC(C)(C)Nc1nc(N)nc(Cl)n1 | 0.979 (inactive)
31 | COC(=O)c1c(Cl)nn(C)c1S(=O)(=O)NC(=O)Nc1nc(OC)cc(OC)n1 | 1 (inactive)
32 | [S] | 1.04 (inactive)
33 | CCCCCCCCc1c(CC)nc2ncnn2c1N | 0.988 (inactive)
34 | Cn1cc(C(=O)Nc2ccccc2-c2cc(F)c(F)c(F)c2)c(C(F)F)n1 | 0.937 (inactive)
35 | CCCOc1nc2ccc(I)cc2c(=O)n1CCC | 0.996 (inactive)
36 | CNc1nc(NC(C)C)nc(SC)n1 | 0.879 (inactive)
37 | CC(C)(C)[C@@H](O)[C@@H](Cc1ccc(Cl)cc1)n1cncn1 (mixture of isomers) | 1.02 (inactive)
38 | Cc1ccc2c(c1)[C@H](Nc1nc(N)nc(C(C)F)n1)[C@@H](C)C2 (stereo partly specified) | 0.91 (inactive)
39 | CCN(CC)c1nc(C)cc(=O)[nH]1 | 0.907 (inactive)
40 | Clc1ccc(C(c2ccccc2Cl)C(Cl)Cl)cc1 (stereo unspecified) | 0.952 (inactive)
41 | CSc1nc(NC2CC2)nc(NC(C)(C)C)n1 | 0.974 (inactive)
42 | CCc1cccc(C)c1N(C(=O)C(=O)O)[C@@H](C)C(=O)O | 1.12 (inactive)

Row | Compound | growth AUC
43 | CCNc1nc(NC(C)(C)C)[nH]c(=O)n1 | 1.03 (inactive)
44 | CC(C)N(C(=O)C(=O)O)c1ccccc1 | 1.11 (inactive)
45 | Cc1nn(C)c(F)c1C(=O)Nc1ccccc1C(C)CC(C)C (stereo unspecified) | 0.932 (inactive)
46 | CC(C)c1cc(Oc2ccccc2)cc(C(C)C)c1NC(=S)NC(C)(C)C | 0.45 (active)
47 | CCCCOCCOC(=O)COc1ccc(Cl)cc1Cl | 1.1 (inactive)
48 | CCOC(=O)C(C)Oc1ccc(Oc2nc3ccc(Cl)cc3o2)cc1 (racemic) | 0.987 (inactive)
49 | C/C=C/C(=O)Oc1c(C(C)CCCCCC)cc([N+](=O)[O-])cc1[N+](=O)[O-] (mixture of isomers) | 0.665 (active)
50 | c1ccc2c(c1)Cc1ccccc1-2 | 1 (inactive)
51 | CC(C)(C)C(O)/C(=C\c1ccc(Cl)cc1)n1cncn1 (stereo unspecified) | 0.978 (inactive)
52 | Oc1ccccc1 | 0.983 (inactive)
53 | Cc1c(Br)c2ccc(F)cc2n1S(=O)(=O)c1ncn(S(=O)(=O)N(C)C)n1 | 0.989 (inactive)
54 | NC(Cn1cncn1)C(=O)O (stereo unspecified) | 0.93 (inactive)
55 | CCCCC(CC)COC(=O)COc1ccc(Cl)cc1C (stereo unspecified) | 1.05 (inactive)
56 | c1ccc(CNc2ncnc3nc[nH]c23)cc1 | 1.16 (inactive)
57 | CON=C(Cc1cccnc1)c1ccc(Cl)cc1Cl | 0.919 (inactive)
58 | COC(=O)Cc1cccc2ccccc12 | 1.07 (inactive)
59 | CC1(C)C(=O)Oc2ccc(OS(C)(=O)=O)cc21 | 1.03 (inactive)
60 | CN(C)c1ccc(N=NS(=O)(=O)[O-])cc1.[Na+] | 0.973 (inactive)
61 | CCOC(=O)Cn1c(=O)sc2cccc(Cl)c21 | 0.996 (inactive)
